Experimental data from PubChem BioAssay (NCI).
About 83,000 compounds went through this panel and 20% of them were active in at least one assay; those are over-represented in the sample as a whole.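 Testing used 96-well plates and a 48-hour single-concentration exposure. Example: -40 means 40% of the starting cells died.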 Active and inactive are the calls of the source. How the source made its calls: active means growth percent below 10; inactive means the rest.

Assays:
Experiment in all cases: NCI-60 one-dose screen, 48 h (100 = growth as untreated, 0 = no growth, -100 = all killed)
Details in all cases: 10 µM unless noted
NCI-H23 lung = test system: NCI-H23 lung
NCI-H226 lung = test system: NCI-H226 lung
NCI-H322M lung = test system: NCI-H322M lung
HOP-62 NSCLC = test system: HOP-62 NSCLC
NCI-H460 lung = test system: NCI-H460 lung
HOP-92 NSCLC = test system: HOP-92 NSCLC
NCI-H522 lung = test system: NCI-H522 lung
A549/ATCC NSCLC = test system: A549/ATCC NSCLC
786-0 renal = test system: 786-0 renal
COLO 205 colon = test system: COLO 205 colon

Measured: growth

Cc1nn(-c2ccc(Cl)cc2)c(=O)n1CCOc1ccccc1Cl
inactive: NCI-H23 lung 91.6% | NCI-H226 lung 103% | NCI-H322M lung 111% | HOP-62 NSCLC 75.2% | NCI-H460 lung 87.2% | HOP-92 NSCLC 78.4% | NCI-H522 lung 116% | A549/ATCC NSCLC 89.9% | 786-0 renal 93.7% | COLO 205 colon 101%

COc1cccc(/C=C/C(=O)c2sc(Nc3ccc(O)cc3)nc2C)c1
inactive: NCI-H23 lung 92.3% | NCI-H226 lung 107% | NCI-H322M lung 93.5% | HOP-62 NSCLC 107% | NCI-H460 lung 105% | HOP-92 NSCLC 107% | NCI-H522 lung 24.9% | A549/ATCC NSCLC 88.2% | 786-0 renal 80.2% | COLO 205 colon 115%

CC(Br)C(O)c1cc2c(cc1Br)OCO2 (stereo not given)
inactive: NCI-H23 lung 100% | NCI-H226 lung 106% | NCI-H322M lung 111% | HOP-62 NSCLC 102% | NCI-H460 lung 112% | HOP-92 NSCLC 104% | NCI-H522 lung 99.9% | A549/ATCC NSCLC 103% | 786-0 renal 100% | COLO 205 colon 120%

COc1cc(Cn2c(SCCC(=O)Nc3ccc(F)cc3)nc3ccccc3c2=O)cc(OC)c1OC
inactive: NCI-H23 lung 90.5% | NCI-H226 lung 79% | NCI-H322M lung 81.1% | HOP-62 NSCLC 82.7% | NCI-H460 lung 96.8% | HOP-92 NSCLC 55.1% | NCI-H522 lung 53.8% | A549/ATCC NSCLC 83.5% | 786-0 renal 90.5% | COLO 205 colon 95.8%

Cc1cc2c(C(C)C)c(O)c(O)c(C=NCCCCCCC(=O)O)c2c(O)c1-c1c(C)cc2c(C(C)C)c(O)c(O)c(C=NCCCCCCC(=O)O)c2c1O
inactive: NCI-H23 lung 21.8% | NCI-H226 lung 74.7% | NCI-H322M lung 38.9% | HOP-62 NSCLC 39.3% | NCI-H460 lung 13.1% | HOP-92 NSCLC 13.8% | A549/ATCC NSCLC 30.7% | 786-0 renal 38.2% | COLO 205 colon 14.6%
active: NCI-H522 lung 9.55%

COC1=CC(c2ccc[nH]2)=N/C1=C\c1[nH]c(C)c(C(=O)CCCCC(=O)Nc2ccccc2)c1C
inactive: NCI-H23 lung 34.4% | NCI-H226 lung 44.1% | NCI-H322M lung 87.3% | HOP-62 NSCLC 80.7% | 786-0 renal 93.5% | COLO 205 colon 67.1%
active: NCI-H460 lung -38.8% | HOP-92 NSCLC -71.4% | NCI-H522 lung -45.3% | A549/ATCC NSCLC -21.4%

COc1cc(CCn2nnc3c(Nc4ccc(N5CCOCC5)cc4)ncnc32)cc(OC)c1
inactive: NCI-H23 lung 95.1% | NCI-H226 lung 90.7% | NCI-H322M lung 111% | HOP-62 NSCLC 104% | NCI-H460 lung 98.4% | HOP-92 NSCLC 47.3% | NCI-H522 lung 88.5% | A549/ATCC NSCLC 98.1% | 786-0 renal 107% | COLO 205 colon 94.9%

COc1ccc(C(=O)/C=C/c2cccc([N+](=O)[O-])c2)c(OC)c1
inactive: NCI-H23 lung 32.6% | NCI-H226 lung 49.2% | NCI-H322M lung 66% | HOP-62 NSCLC 26.1% | HOP-92 NSCLC 67.5% | A549/ATCC NSCLC 27.6% | COLO 205 colon 60.2%
active: NCI-H460 lung 1.68% | NCI-H522 lung 7.28% | 786-0 renal -7.25%

COc1ccc(/C(=N/O)c2cc(F)c(F)c(OC)c2F)cc1O
inactive: NCI-H23 lung 39.2% | NCI-H226 lung 85.7% | NCI-H322M lung 46% | HOP-62 NSCLC 21.5% | HOP-92 NSCLC 50.8% | A549/ATCC NSCLC 42% | 786-0 renal 45% | COLO 205 colon 62.1%
active: NCI-H460 lung 9.72% | NCI-H522 lung -56.7%

CN1CCN(c2ccc3cc(-c4nc5ccccc5[nH]4)c(=O)oc3c2)CC1
inactive: NCI-H23 lung 74.5% | NCI-H226 lung 89% | NCI-H322M lung 105% | HOP-62 NSCLC 98% | NCI-H460 lung 92.7% | HOP-92 NSCLC 58.9% | NCI-H522 lung 94.9% | A549/ATCC NSCLC 90.3% | 786-0 renal 105% | COLO 205 colon 92.4%

CC(=O)Nc1ccc(S(=O)(=O)N2C(=O)CCC2C(=O)Nc2ccc(Br)cc2)cc1 (stereo not given)
active: NCI-H522 lung -7.58% | COLO 205 colon 6.33%
inactive: NCI-H23 lung 21.9% | NCI-H226 lung 50.2% | NCI-H322M lung 31.8% | HOP-62 NSCLC 45.6% | NCI-H460 lung 21.2% | HOP-92 NSCLC 11.8% | A549/ATCC NSCLC 22.3% | 786-0 renal 57.8%

CCOC(=O)c1cc(/C(=N\O)c2cc(OC)c(OC)c(OC)c2)n2cc(C)cc(C)c12
inactive: NCI-H23 lung 55.2% | NCI-H226 lung 74.3% | NCI-H322M lung 66.2% | HOP-62 NSCLC 32.3% | HOP-92 NSCLC 51.9% | A549/ATCC NSCLC 34.9% | 786-0 renal 19.1% | COLO 205 colon 11.5%
active: NCI-H460 lung 4.9% | NCI-H522 lung -10.6%

C=C1C(=O)O[C@H]2[C@H]1CC/C(COC(=O)NCCc1ccc(OC)cc1)=C\CC[C@@]1(C)O[C@@H]21
active: NCI-H226 lung 0.324% | NCI-H522 lung -64.6% | 786-0 renal -31.9% | COLO 205 colon -52.6%
inactive: NCI-H23 lung 66.6% | NCI-H322M lung 88.4% | HOP-62 NSCLC 62.6% | NCI-H460 lung 68.7% | HOP-92 NSCLC 21.9% | A549/ATCC NSCLC 64.1%

Cc1cccc(NC(=O)c2sc3nc4c(cc3c2N)CCC4)c1C
inactive: NCI-H23 lung 36% | NCI-H226 lung 43.7% | NCI-H322M lung 40.1% | HOP-62 NSCLC 35.6% | NCI-H460 lung 10.8% | HOP-92 NSCLC 17.7% | A549/ATCC NSCLC 18.6% | 786-0 renal 42.7%
active: NCI-H522 lung -16.5% | COLO 205 colon 6.68%
